Screening data deposited in PubChem by National Center for Advancing Translational Sciences (NCATS).
GLA spleen mod = qHTS Assay for Inhibitors and Activators of Human alpha-Galactosidase From Spleen Homogenate | Potency, µM (doses to about 80 µM), for inactives: at the top dose activity change, negative = inhibition, most hits filed as inhibitors | human spleen homogenate, 4MU-alpha-Gal fluorescence, 40 min | 240,000 compounds, 0.008% hits | AID 2107, 2009;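 also: potency is read from the fitted curve at half-maximal effect; 0% = enzyme with vehicle and -100% = no enzyme basal signal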
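Human spleen homogenate (1 ug) as enzyme source, 4-methylumbelliferyl-alpha-D-galactopyranoside 1 mM final, citrate/phosphate pH 5.0 with 0.01% Tween-20. Compounds 40 min at 37C, NaOH/glycine stop; fluorescence Ex 365/Em 440, Hill-fit AC50.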
12-hLO inh = qHTS Assay for Inhibitors of 12-hLO (12-human lipoxygenase). AID 1452, 2008. Potency, µM (top dose mostly 57.1 µM), for the others: at the highest dose activity change, negative = inhibition, hits mostly inhibitors. purified 12-hLO, xylenol orange hydroperoxide absorbance. 150,000 compounds, 0.12% hits. Polyunsaturated fatty acid lipoxygenase ALOX12 (Homo sapiens), P18054; also: potency is read from the fitted curve at half-maximal effect; nearly all actives have a fitted effect of over 55% in size
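Lipoxygenase turnover measured by absorbance at 573 and 405 nm after Fe-XO development. Human 12hLO 150 nM, arachidonate 40 uM, pH 7.0 Hepes buffer with detergent; 15 min compound preincubation, 30 min reaction.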
PNC inhibitor = High Content Assay for Compounds that inhibit the Assembly of the Perinucleolar Compartment. PC3M PTB-GFP, PNC prevalence imaging, 16 h; active compounds read low. 140,000 compounds, 3.1% hits. activity change (PNC), negative = inhibition, % at 10 µM;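 active = readout at or below -70, meaning at least 70% loss of cells showing the perinucleolar compartment, a nuclear body marking cancer cells; inconclusive = readout between -30 and a set limit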;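 also: plate controls were DMSO wells for no effect and camptothecin positive control wells for full effect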
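PC3M cells stably expressing PTB-GFP, 750–1000 cells/well, treated 16 h at 37 °C with compound (23 nl of library stock), in duplicate. After paraformaldehyde fixation and Hoechst stain, imaged at 20x; PNC prevalence scored by image analysis.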
HPGD inh = qHTS Assay for Inhibitors of HPGD (15-Hydroxyprostaglandin Dehydrogenase). 15-hydroxyprostaglandin dehydrogenase [NAD(+)] (Homo sapiens), P15428. purified HPGD, NADH fluorescence kinetic, PGE2 substrate. Potency, µM, for the others: top-dose activity change, negative = inhibition, most hits filed as inhibitors. 150,000 compounds, 4.3% hits. AID 894, 2007; active = well fitted inhibition curve with a large enough effect, not every such curve was filed as active; inconclusive = small, poorly fitted or top-dose-only effect, or another doubt; inactive = no such curve, though single readings can be large or run the other way; also: potency is read from the fitted curve at half-maximal effect
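NADH formation kinetics: reaction with 30 uM PGE2 and 1 mM NAD+ (final), 20 nM enzyme, Tris-HCl pH 8 with Tween 20, after 15 min compound preincubation at room temperature. Fluorescence change, last versus first of five reads.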
ALDH1A1 inh = qHTS Assay for Inhibitors of Aldehyde Dehydrogenase 1 (ALDH1A1) | Potency, µM (series often up to 75.3 µM), for inactives: at the top dose activity, negative = inhibition, hits mostly inhibitors | Purified ALDH1A1, NADH fluorescence, propionaldehyde substrate | Aldehyde dehydrogenase 1A1 (Homo sapiens), P00352 | 220,000 compounds, 7.3% hits; active = well fitted inhibition curve with a large enough effect, not every such curve was filed as active; inconclusive = small, poorly fitted or top-dose-only effect, or another doubt; inactive = no such curve, though single readings can be large or run the other way;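 also: potency is read from the fitted curve at half-maximal effect; plate controls were no enzyme wells and a reference inhibitor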
Target sequence (P00352 whole entry, looked up): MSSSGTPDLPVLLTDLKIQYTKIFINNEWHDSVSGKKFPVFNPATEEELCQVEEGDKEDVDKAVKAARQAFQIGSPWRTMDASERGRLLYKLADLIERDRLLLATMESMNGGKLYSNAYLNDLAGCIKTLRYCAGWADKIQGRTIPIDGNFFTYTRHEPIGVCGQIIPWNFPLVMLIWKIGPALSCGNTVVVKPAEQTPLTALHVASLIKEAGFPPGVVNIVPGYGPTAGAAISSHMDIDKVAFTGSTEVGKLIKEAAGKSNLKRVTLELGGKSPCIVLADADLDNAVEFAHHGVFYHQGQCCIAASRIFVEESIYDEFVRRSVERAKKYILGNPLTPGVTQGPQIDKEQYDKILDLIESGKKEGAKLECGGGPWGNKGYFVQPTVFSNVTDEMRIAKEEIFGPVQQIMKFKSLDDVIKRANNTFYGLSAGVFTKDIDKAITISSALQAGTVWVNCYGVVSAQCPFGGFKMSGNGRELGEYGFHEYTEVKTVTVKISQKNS
GLA inh pH 4.5 = qHTS Assay for Inhibitors of Human alpha-Galactosidase at pH 4.5; Alpha-galactosidase A (Homo sapiens), P06280; purified enzyme, 4-MU-alpha-Gal fluorescence, pH 4.5; activity change, negative = inhibition, % at 105 µM; 230,000 tested, under 10 active;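 also: 0% = full activity with enzyme and -100% = basal without enzyme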
* = called active by the depositor; ? = inconclusive; / = no result given; [ ] = remark or other dose. Only some compounds are listed: those with a hit (about 10% of all), similar ones and a draw of the others. Unless noted, calls follow the shape of the dose curve; as a rule, active = well fitted curve in the direction sought with a large enough effect; inconclusive = small, poorly fitted or top-dose-only effect, or another doubt; inactive = no such curve, though single readings can be large; an effect the other way counts as inactive or inconclusive. Unless noted, % is scaled to controls: 0 for no effect and ±100 for the full control effect.

SMILES	GLA spleen mod	12-hLO inh	PNC inhibitor	HPGD inh	ALDH1A1 inh	GLA inh pH 4.5
COC(=O)CSc1nc(C)cc(N2CCOCC2)n1	-3%	/	/	/	9%	-11
CC(=O)c1ccc(OCCOc2ccc(C#N)cc2)cc1	2%	/	/	/	?	-8
CCOC(=O)c1c(NC(=O)C2CC2)sc2c1CC(C)(C)OC2	5%	/	/	/	/	-2
CCCSc1cc(NCCOC(C)=O)c([N+](=O)[O-])c2nonc12	-2%	0%	11	-26%	6%	-11
CCOC(=O)CN1C(=O)S/C(=C/C=C/c2ccc(N(C)C)cc2)C1=O	4%	2%	31	-5%	25µM*	-19
Cc1nn2c(nc1=O)NNC2(C)C(C)(C)C (stereo not given)	1%	/	/	/	2%	-12
CCN(CC)c1ccc(/C=N/n2c(C)cc(C)cc2=O)cc1	-3%	-5%	-123*	?	7.9µM*	3
Cc1nnc(SCC(=O)N2CC(=O)Nc3ccccc32)s1	0%	/	/	/	-1%	13
CC(=O)c1ccc(N=c2scc(C)n2C(C)C)cc1	0%	/	/	/	4%	5[21.1 µM]
CCOc1ccc(CCNC(=O)C2CCCN(C(=O)N(C)C)C2)cc1OCC (stereo not given)	10%	5%	-100*	-12%	8%	-6
CC(C)(Oc1ccc(Cl)cc1)C(=O)NCc1ccco1	-6%	-25%	?	-21%	13µM*	-1
CC(C)(C)C(=O)Nc1ccccc1C(=O)Nc1ccccn1	5%	3%	-100*	-11%	-12%	-15
O=C(O)/C=C/C(=O)Nc1ccccc1SC(F)(F)F	4%	-9%	?	?	11µM*	2
CN(C)C(=O)c1ccc(NC(=O)c2cncc(Br)c2)cc1	-1%	-4%	-100*	-25%	6%	1
COc1ccc(S(=O)(=O)NCCSCc2ccco2)cc1	1%	-14%	?	-16%	2.8µM*	-6
Cc1ccc2nc(Nc3ccccc3)c(/C=N/O)c(=O)n2c1	-6%	-3%	-100*	11µM*	7%	-6
Cc1cc(O)ccc1Nc1nc(-c2sc(N)nc2C)cs1	5%	-2%	9	16µM*	8.9µM*	6
CC(=O)NC(Cc1ccccc1C)C(=O)NC1CCN(C(=O)c2cccc(C)c2)CC1 (stereo not given)	-4%	/	/	/	20µM*	-1
Cc1nn(-c2ccccc2)nc1C(=O)Nc1nnc(C(F)(F)F)s1	4%	/	/	/	/	-9
CCCCN(CC(=O)NCc1ccc(F)cc1)C(=O)c1ccco1	-1%	/	/	/	-5%	12
O=C(COC(=O)c1ccc([N+](=O)[O-])s1)NC(c1ccccc1)c1ccccc1	4%	-4%	-116*	-20%	22µM*	1
CC1CCCC(C)N1C(=O)c1cc(-c2cccs2)on1 (stereo not given)	1%	-1%	1	14µM*	-3%	2
COc1ccccc1CN1CC[C@@]2(CCCN(C(=O)c3cccn3C)C2)C1	0%	-4%	/	-4%	?	/
NS(=O)(=O)c1ccc(CCNC(=S)NC2CCCCC2)cc1	1%	/	/	/	/	4
CC1CCC2=C1C[C@H](C(C)(C)O)CC[C@@H]2C (stereo not given in full)	-9%	/	/	-5%	-5%	-2
SMILES	GLA spleen mod	12-hLO inh	PNC inhibitor	HPGD inh	ALDH1A1 inh	GLA inh pH 4.5
CS(=O)(=O)N1CCN(c2ccccc2NC(=S)NC(=O)c2ccccc2[N+](=O)[O-])CC1	-2%	/	/	/	0.71µM*	2
CN(CC(CC(=O)Nc1nncs1)c1ccccc1)S(=O)(=O)c1ccc(Br)cc1 (stereo not given)	-1%	-25%	?	-10%	13µM*	-7
Cc1cc(C)c2nc3s/c(=C/c4ccccc4)c(=O)n3c2c1	-3%	-4%	?	5µM*	3.2µM*	6
COc1cccc([C@@H]2Oc3ccc(OC)cc3/C(=N/O[C@@H](C)c3cc(-c4c(C)cc(C)cc4C)no3)[C@@H]2O)c1	9%[17.5 µM]	/	/	/	3%[13.5 µM]	/
C/C(=N\Nc1nc(C)c(C)s1)c1ccc([N+](=O)[O-])cc1	8%	/	/	/	13µM*	-7
Cc1cc(C)n2nc(C(=O)Nc3ccc4c(c3)CCC4)nc2n1	-1%	/	/	/	-3%	7
Cc1ccc(N=C2SC(C(=O)NCCc3ccccc3)CC(=O)N2C)cc1C (stereo not given)	-11%	/	/	/	10µM*	1
C=CCn1c(COC)nnc1SCC(=O)c1ccc(F)cc1	-1%	4%	?	-23%	11µM*	10
Cc1ccc(/C=C/C(=O)N2CCc3ccccc3C2)cc1	-3%	-3%	8	14µM*	0%	-1
CN(c1ccccc1)c1ccc(/C=N/NC(=O)CC#N)cc1	2%	-2%	6	?	-1%	3
COc1cccc(N2C(=O)CC(N3CCC(C(N)=O)(N4CCCCC4)CC3)C2=O)c1 (stereo not given)	-16%	1%	17	-18%	10µM*	-2
Cc1ccccc1OC1C=CC(c2ccccc2)OC1CO (stereo not given)	0%[17.5 µM]	/	/	/	0%[13.5 µM]	/
Cc1cc(C)c2nc(SCC(=O)N3CC(=O)Nc4ccccc43)c(C#N)cc2c1	12%	-2%	-104*	?	?	1
c1cncc(-c2cncnc2NC2CCNCC2)c1	-2%	/	/	/	25µM*	/
Cc1ccc(S(=O)(=O)N/N=C/c2ccc(OS(=O)(=O)c3ccc(C)c([N+](=O)[O-])c3)cc2)cc1	-2%	-17%	?	-27%	5µM*	-10
O=C(NC(=S)Nc1ccc(N2CCOCC2)c(Cl)c1)C(c1ccccc1)c1ccccc1	-12%	?	?	-18%	11µM*	-24
Cc1ccc(-n2c([C@@H]3C[C@H]3c3ccccc3)n[nH]c2=S)cc1	1%	-5%	-7	?	?	4
Cc1nc(-c2ccccc2)sc1-c1nc(-c2cccnc2)ncc1S(=O)(=O)c1ccccc1	12%	-7%	16	-23%	?	-3
O=c1c(-c2ccc(Cl)cc2)nc2cnc(N3CCOCC3)nc2n1-c1ccccc1	23%	/	/	/	?	/
CSc1ccc(/C=N/N2CCN(Cc3ccccc3)CC2)cc1	8%	/	/	/	-8%	-1
Cc1cc(C)cc(NC(=O)c2ccc(CSc3nnc(C)s3)cc2)c1	1%	6%	21	-19%	-3%	-7
CCCOc1ccc(CSc2nnc(CCC)n2N)cc1	-4%	3%	23	-23%	8%	0
CCC(C(=O)C(C)C(O)C(C)CCc1ccc(C)c(O)c1C(=O)O)C1OC(CC)(C2CC[C@@](O)(CC)C(C)O2)CC1C (stereo not given in full)	12%	0%	/	-6%	-1%	0
